Assay results from PubChem BioAssay (NCATS).
Records with an inconclusive call do not appear. Calls of active or inactive are those of the source. The call rests on the fitted dose curve; in most records, active means well fitted inhibition curve with a large enough effect in the polarisation, with a control signal flat (not every such curve was filed as active); inconclusive means small, poorly fitted or top-dose-only effect, or effect the other way; inactive means flat fitted curve, though single readings scatter; the % refers to the polarisation.

These compounds were tested against Peptidyl-prolyl cis-trans isomerase NIMA-interacting 1 (Homo sapiens) (UniProt Q13526) (assay: qHTS Validation Assay to Find Inhibitors of Pin1 (AID 504536)). Conditions: Pin1 fluorescence polarization peptide binding assay; series mostly up to 57.5 µM.
Peptidyl-prolyl cis-trans isomerase NIMA-interacting 1 (Homo sapiens), sequence (Q13526 whole entry, looked up): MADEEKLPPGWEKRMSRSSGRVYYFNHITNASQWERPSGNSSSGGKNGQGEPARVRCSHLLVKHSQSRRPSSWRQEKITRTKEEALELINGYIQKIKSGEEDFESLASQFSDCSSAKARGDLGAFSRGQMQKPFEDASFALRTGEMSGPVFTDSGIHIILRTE
Text: NIH Molecular Libraries Probe Production Network [MLPCN]
NIH Chemical Genomics Center [NCGC]
The unique chemical properties of Pro allow for the adoption of two completely distinct amide bond conformations (cis and trans). Peptidyl-prolyl cis/trans isomerases (PPIases) are evolutionary conserved enzymes that catalyze cis/trans isomerization of peptidyl-prolyl peptide bonds. Distinct from all other PPIases such as cyclophilins and FK506-binding proteins (FKBPs), Pin1 binds a subset of phos.Ser/Thr-Pro-containing proteins using its protein-targeting WW domain and isomerizes only specific phos.Ser/Thr-Pro bonds, which cannot be effectively catalyzed by other known PPIases.
Pin1-catalyzed conformational regulation can control a spectrum of activities of many key regulators in diverse cellular processes such as cell growth, genotoxic and other stress responses, immune response, germ cell development, neuronal differentiation and survival. Pin1 has emerged as a novel molecular timer that modulates its multiple targets at various steps of a given cellular process to synergistically control the amplitude and duration of a cellular response or process. Importantly, Pin1 is tightly regulated by multiple levels and its deregulation has an important role in a growing number of pathological conditions, including cancer, Alzheimer's disease, aging, asthma and microbial infection, providing a potentially new therapeutic option.
The goal of this screen is to find small-molecule inhibitors of Pin1 using a fluorescence polarization competition assay. A HiFluor-488-labeled peptide binds to the active site of Pin1 and can be displaced by compounds. Compounds were screened as a concentration-titration series that ranged from 57 uM to 0.7 nM.
NCGC Assay Protocol Summary:
Pin1 (0.6 uM) was dispensed into black, solid 1536-well plates at 2 uL/well in 10 mM HEPES (pH 7.5), 10 mM NaCl, 0.01% Tween20, 1 mM DTT, and 1% glycerol. Then, 23 nL of compounds or DMSO were delivered to each well using a pin tool. Two uL of Pin1-1b-HiFluor488 peptide (10 mM HEPES (pH 7.5), 10 mM NaCl, 0.01% Tween20, 1 mM DTT, and 1% glycerol, 0.02 uM Pin1-1b-HiFluor488) was then dispensed, and plates were incubated at room temperature for 10 min. The plates were measured on a ViewLux plate reader for fluorescence polarization signal using a 480/20 nM nm excitation filter and 540/25 nM nm S and P emission filters with a 20 second exposure. The %Activity was determined from the corrected fluorescence polarization values. Unlabeled Pin1-1c peptide was used as a control (3.5 mM two-fold serial; 20 uM final concentration) along with a 1x (0.3 uM) and 0x (no-enzyme) Pin1 enzyme control to normalize %Activity of identified inhibitors; 0x enzyme values corresponded to 100%Activity (full inhibition), while 1x Pin1 enzyme values were used to normalize 0%Activity (no inhibition).
Concentration-response curves were fitted to the signals arising from the resulting fluorescence polarization. The concentration-effect curves were then classified based on curve quality (r2), response magnitude and degree of measured activity, and compounds were subsequently categorized based on their curve class.
Keywords: Peptidyl prolyl isomerase, Pin1, fluorescence polarization, MLSMR, MLPCN, NIH Roadmap, qHTS, NCGC

| Structure (SMILES) | outcome |
| --- | --- |
| Fc1ccc(C(c2ccc(F)cc2)N2CCN(C/C=C/c3ccccc3)CC2)cc1 | inactive |
| CN1C(=O)CC[C@H]1c1cccnc1 | inactive |
| Cc1nc2sccn2c(=O)c1CCN1CCC(=C(c2ccc(F)cc2)c2ccc(F)cc2)CC1 | inactive |
| CCc1cccc(N(C)C(N)=Nc2cccc3ccccc23)c1 | inactive |
| CC1=NS(=O)(=O)c2cc(Cl)ccc2N1 | inactive |
| COCCOC(=O)C1=C(C)NC(C)=C(C(=O)OC(C)C)C1c1cccc([N+](=O)[O-])c1 (stereo not given) | inactive |
| CCc1c(C)[nH]c2c1C(=O)C(CN1CCOCC1)CC2 (stereo not given) | inactive |
| CCOC(=O)C1=C(C)NC(C)=C(C(=O)OC)C1c1cccc(Cl)c1Cl (stereo not given) | inactive |
| CC(C(=O)O)c1ccc(CC2CCCC2=O)cc1 (stereo not given) | inactive |
| Cc1nc2ccccn2c(=O)c1CCN1CCC(C(=O)c2ccc(F)cc2)CC1 | inactive |
| CN1CCN(C2=Nc3ccccc3Oc3ccc(Cl)cc32)CC1 | inactive |
| CC(C)[N+](C)(CCOC(=O)C1c2ccccc2Oc2ccccc21)C(C)C | inactive |
| CN(C)CCCN1c2ccccc2Sc2ccc(C(F)(F)F)cc21 | inactive |
| COc1ccc(CN(CCN(C)C)c2ccccn2)cc1 | inactive |
| NC(N)=N/N=C/c1c(Cl)cccc1Cl | inactive |
| COCCc1ccc(OCC(O)CNC(C)C)cc1 (stereo not given) | inactive |
| C[N+](C)(C)CCOC(N)=O | inactive |
| CNCCCN1c2ccccc2CCc2ccccc21 | inactive |
| NC(=O)c1cn(Cc2c(F)cccc2F)nn1 | inactive |
| COCCCC/C(=N\OCCN)c1ccc(C(F)(F)F)cc1 | inactive |

| Structure (SMILES) | outcome |
| --- | --- |
| OCCN1CCN(CCCN2c3ccccc3C=Cc3ccccc32)CC1 | inactive |
| CC(N=C(NC#N)Nc1ccncc1)C(C)(C)C (stereo not given) | inactive |
| CN(C)CC/C=C1\c2ccccc2COc2ccccc21 | inactive |
| CNC1(C)C2CCC(C2)C1(C)C (stereo not given) | inactive |
| CCCN1C[C@H](CSC)C[C@@H]2c3cccc4[nH]cc(c34)C[C@H]21 | inactive |
| Cc1nc2c([nH]1)c(=O)n(C)c(=O)n2Cc1ccco1 | inactive |
| NC/C=C/C(=O)O | inactive |
| CNCCC(Oc1ccccc1OC)c1ccccc1 (stereo not given) | inactive |
| CC(=O)Nc1nnc(S(N)(=O)=O)s1 | inactive |
| CCCCNC(=O)NS(=O)(=O)c1ccc(C)cc1 | inactive |
| CCN(CC)CCNC(=O)c1cc(S(C)(=O)=O)ccc1OC | inactive |
| COc1ccc([C@@H]2Sc3ccccc3N(CCN(C)C)C(=O)[C@@H]2OC(C)=O)cc1 | inactive |
| COCC(=O)O[C@]1(CCN(C)CCCc2nc3ccccc3[nH]2)CCc2cc(F)ccc2[C@@H]1C(C)C | inactive |
| CCO/C([O-])=N/c1c[n+](N2CCOCC2)no1 | inactive |
| O=C(O)CN(CCN(CC(=O)O)CC(=O)O)CCN(CC(=O)O)CC(=O)O | inactive |
| CC(C)(Oc1ccc(CCNC(=O)c2ccc(Cl)cc2)cc1)C(=O)O | inactive |
| CN(C)CCCN1c2ccccc2Sc2ccccc21 | inactive |
| CCCCNc1c(C(=O)OCC)c(C)nc2c1cnn2CC | inactive |
| C[C@]12CCC(=O)C=C1CC[C@@H]1[C@@H]2CC[C@@]2(C)[C@H]1CC[C@]2(O)C(=O)CO | inactive |
| CN(C)CCOC(=O)COc1ccc(Cl)cc1 | inactive |
